# Source: PubChem
# Most compounds without a hit are left out; they make up all but 1.1% or so of the library.
# NR5A2 inv ag: suppresses constitutive activity of human LRH-1; O00482; 360,000 tested, 0.13% active; AID 602396; inhibition, % at 3.6 µM; HEK293T StAR-luciferase reporter, LRH-1 transfected, 24 h;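 active = inhibition above the mean inhibition of all tested compounds plus 3 SD, cut at about 73% in these data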;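 note: 0% = DMSO wells and 100% = reporter-only cells lacking LRH-1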
# SRC1 inh: human NCOA1 inhibition; 360,000 tested, 0.12% active; HEK293 GAL4-SRC1 luciferase reporter, luminescence; Q15788; inhibition, % at 3.6 µM;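 active = inhibition above the campaign mean plus 3 SD, with each screening campaign given its own cutoff, cut at about 60% in these data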;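 note: 0% = DMSO treated cells and 100% = gossypol at 36 µM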
# Target sequence (Q15788 whole entry, looked up, the tested form may be a part): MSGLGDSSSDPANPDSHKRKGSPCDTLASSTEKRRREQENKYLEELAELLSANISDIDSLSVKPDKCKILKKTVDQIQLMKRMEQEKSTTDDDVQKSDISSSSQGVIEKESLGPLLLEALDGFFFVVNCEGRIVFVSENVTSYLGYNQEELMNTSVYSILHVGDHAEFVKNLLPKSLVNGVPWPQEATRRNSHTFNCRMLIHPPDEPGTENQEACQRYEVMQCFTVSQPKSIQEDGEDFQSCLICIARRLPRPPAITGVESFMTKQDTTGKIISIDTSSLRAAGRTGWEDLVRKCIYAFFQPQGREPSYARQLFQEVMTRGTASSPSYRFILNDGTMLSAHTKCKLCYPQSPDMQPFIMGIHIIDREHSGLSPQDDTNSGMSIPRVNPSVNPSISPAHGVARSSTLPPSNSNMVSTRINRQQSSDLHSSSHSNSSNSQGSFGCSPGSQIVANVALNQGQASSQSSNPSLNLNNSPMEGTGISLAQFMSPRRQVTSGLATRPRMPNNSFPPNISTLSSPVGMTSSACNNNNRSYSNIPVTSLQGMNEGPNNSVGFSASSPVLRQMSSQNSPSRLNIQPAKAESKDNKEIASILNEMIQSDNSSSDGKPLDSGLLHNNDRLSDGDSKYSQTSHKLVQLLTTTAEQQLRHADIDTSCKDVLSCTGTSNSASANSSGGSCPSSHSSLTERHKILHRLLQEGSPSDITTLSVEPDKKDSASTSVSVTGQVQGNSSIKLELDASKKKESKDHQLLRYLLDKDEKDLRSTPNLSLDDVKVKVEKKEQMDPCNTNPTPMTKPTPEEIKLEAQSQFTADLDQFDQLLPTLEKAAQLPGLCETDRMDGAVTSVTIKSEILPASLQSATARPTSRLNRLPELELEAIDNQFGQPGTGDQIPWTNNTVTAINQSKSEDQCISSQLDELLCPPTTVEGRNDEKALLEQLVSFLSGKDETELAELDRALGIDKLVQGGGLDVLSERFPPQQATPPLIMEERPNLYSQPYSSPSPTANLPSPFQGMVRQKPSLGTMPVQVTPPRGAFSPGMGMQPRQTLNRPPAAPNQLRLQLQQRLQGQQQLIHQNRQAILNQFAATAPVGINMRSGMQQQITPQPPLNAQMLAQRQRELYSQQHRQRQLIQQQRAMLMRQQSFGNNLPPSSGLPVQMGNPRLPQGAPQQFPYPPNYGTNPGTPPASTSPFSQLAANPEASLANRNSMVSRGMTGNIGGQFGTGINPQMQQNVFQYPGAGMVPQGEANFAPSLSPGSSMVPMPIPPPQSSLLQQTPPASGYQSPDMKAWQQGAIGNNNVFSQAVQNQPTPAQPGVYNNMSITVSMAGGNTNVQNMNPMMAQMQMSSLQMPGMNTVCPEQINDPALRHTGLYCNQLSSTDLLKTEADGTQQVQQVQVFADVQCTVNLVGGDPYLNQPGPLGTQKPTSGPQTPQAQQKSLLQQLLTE
# SRC3 inh: inhibitors of human steroid receptor coactivator 3 (SRC3); Q9Y6Q9; HEK293 GAL4-SRC3 luciferase reporter, luminescence; inhibition, % at 3.6 µM; 360,000 tested, 0.17% active; AID 588352;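 active = inhibition above a per-campaign cutoff, the mean of all compounds plus 3 SD, cut at about 60% in these data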;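 note: 0% = DMSO-treated cells and 100% = gossypol-treated cells at 36 µM; higher means less SRC3-driven luciferase light from the GAL4 reporter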
# NR2F2 inh: NR2F2 (human) inhibition, primary screen; P24468; HEK293T NGFI-A luciferase reporter, luminescence; inhibition, % at 8.6 µM; 370,000 tested, 0.7% active;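 active = inhibition above a per-plate cutoff, mean inhibition of test wells between control levels plus 3 SD, cut at about 38% in these data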;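 note: cells cotransfected with COUP-TFII expression vector driving the NGFI-A reporter; 0% = median of COUP-TF2 test wells and 100% = reporter-only cells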
# SRC2 inh: human SRC2 (NCOA2) inhibition; inhibition, % at 9 µM; HEK293 GAL4-SRC2 luciferase reporter, luminescence; 370,000 tested, 0.17% active; Q15596;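 active = inhibition above the mean inhibition of all tested compounds plus 3 SD, set per campaign, cut at about 52% in these data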;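 note: 0% = DMSO treated cells and 100% = cells given Gossypol at 36 µM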
# GalR3 antagonist: human GalR3 antagonism; O60755; HEK293 GalR3-CNG cAMP membrane potential fluorescence; galR3 body fused to GalR1 C-terminus; inhibition, % at 3 µM; 360,000 tested, 0.44% active;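 active = inhibition above the screen-wide average plus 3 SD, cut at about 13% in these data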;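 note: forskolin and galanin both at EC90 stimulate the cells; cAMP rise reported by CNG channel membrane potential dye signal; 0% = forskolin plus galanin with DMSO and 100% = forskolin alone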
# GalR3 antag conf: GalR3 (human) antagonism, confirmation. shares compounds with GalR3 antagonist. HEK293 GalR3 CNG cAMP biosensor, membrane potential fluorescence; galR3 fused to GalR1 carboxy tail; challenged with forskolin and galanin at EC90. inhibition, % at 3 µM. 1,600 tested, 59% active. AID 652245;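 active = inhibition above the primary screen's cutoff, the mean inhibition of all screened compounds plus 3 SD, cut at about 13% in these data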;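 note: 0% = forskolin plus galanin and 100% = forskolin alone with DMSO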
# CNG parental: parental cell agonism counter-screen for GalR3 antagonists | AID 652268 | shares compounds with GalR3 antagonist | 1,600 tested, 10% active | activation, % at 3 µM | HEK293-CNG parental cells, cAMP membrane potential fluorescence; normalised: DMSO wells 0%, forskolin wells 100%; in the data active = activation above about 1.3%
# Gal4-VP16 ctr: inhibits VP16 reporter, flagging COUP-TFII antagonist hits; shares compounds with NR2F2 inh; HEK293 Gal4-VP16 luciferase reporter, luminescence; inhibition, % at 8.5 µM; 2,500 tested, 25% active; in the data active = inhibition above about 13%
# NR2F2 inh conf: COUP-TFII (NR2F2) inhibition, confirmation assay; shares compounds with NR2F2 inh; HEK293 NGFI-A luciferase reporter, luminescence; inhibition, % at 8.5 µM; 2,500 tested, 45% active; AID 687008;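 active = mean inhibition over three repeats above a set limit taken from the earlier primary screen, cut at about 38% in these data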;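 note: 100% = cells given the luciferase reporter alone without the COUP-TF2 vector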
# An asterisk follows results filed as active; x = no result shown.
SMILES,NR5A2 inv ag,SRC1 inh,SRC3 inh,NR2F2 inh,SRC2 inh,GalR3 antagonist,GalR3 antag conf,CNG parental,Gal4-VP16 ctr,NR2F2 inh conf
COc1ccc(CCNC(=O)c2ccc(Cl)c(S(=O)(=O)N3CCCCCC3)c2)cc1,25.9,16.8,12.5,62.9*,16.5,88.0*,98.6*,0.0,4.7,41.4*
O=C(Nc1cccc([N+](=O)[O-])c1)c1cc2ccccc2cc1O,-36.6,-32.5,-8.3,63.5*,-3.6,62.2*,73.6*,1.1,-134.6,2.4
O=C(COC(=O)c1n[nH]c2ccccc12)Nc1ccc(S(=O)(=O)N2CCCC2)cc1,27.1,-3.4,24.0,46.4*,16.0,104.1*,110.5*,-0.7,0.7,21.1
Cc1ccccc1NC(=O)N1CCCC1C(=O)NCc1cccs1 (stereo not drawn),-23.4,14.0,5.4,3.6,-24.0,x,1.4,-1.5,x,x
C[C@H](O)[C@@H]1CN2CCc3ccc(N4CCOCC4)cc3[C@@H]2C[C@@H]1N(C)C(=O)c1cccc(Cl)c1,x,x,x,2.5,11.1,x,x,x,x,x
Nc1ncnc2c(C3OC(CO)C(O)C3O)scc12 (stereo not drawn),96.2*,65.6*,83.9*,67.0*,50.9,61.4*,47.0*,0.0,22.2*,22.7
O=C(c1cc(COc2cccc3cnccc23)on1)N1CCCC(CCCO)C1 (stereo not drawn),47.7,24.0,13.2,70.6*,14.5,96.8*,104.0*,-0.2,11.5,76.4*
Cc1csc2ncnc(NCCc3ccccn3)c12,33.6,30.5,9.4,67.8*,8.4,96.8*,83.9*,-0.2,1.9,48.2*
O=C(Nc1ccc(OCC(F)(F)C(F)F)c(C(F)(F)F)c1)c1ccccc1O,34.4,36.2,28.6,69.4*,26.0,19.1*,16.4*,-0.6,-28.6,25.8
COc1ccc(-c2csc(NC(=O)c3ccccc3NS(=O)(=O)c3ccc(F)c(F)c3)n2)cc1,87.0*,64.3*,78.7*,61.1*,0.1,91.5*,106.1*,-0.9,3.3,60.7*
c1ccc(CCNc2ccnc3cc4ccccc4cc23)cc1,1.5,-1.1,-7.4,65.3*,-17.5,18.8*,-6.9,3.3*,15.1*,58.5*
COc1ccc(N2CCN(C(=O)CCCCCn3c(=S)[nH]c4cc5c(cc4c3=O)OCO5)CC2)cc1,7.9,-14.4,-13.6,x,x,x,x,x,x,x
COc1ccccc1/C=C/c1nc2ccccc2c(=O)o1,-89.7,-71.0,-101.3,-19.1,-35.9,-7.3,x,x,x,x
Cc1cc(-n2c(C)cc(C(=O)CSc3ncnc4ccccc34)c2C)no1,41.2,24.8,35.8,53.9*,28.9,91.1*,2.9,-0.1,-3.6,60.0*
CC(=O)c1cn(CCOc2cc(C)ccc2C)c2ccccc12,37.6,42.7,16.9,54.7*,22.7,84.4*,84.5*,0.8,18.2*,63.3*
Cc1cc(C)nc(/N=C(\N)Nc2ccc(OCc3ccccc3)cc2)n1,33.7,-14.4,19.8,47.0*,1.6,34.6*,6.7,7.8*,3.7,27.1
Cc1ccc(-n2ncc3c2CCCC3NC(=O)CCC2=NNC(=O)CC2)cc1C (stereo not drawn),0.9,-9.9,0.6,8.0,-1.0,-1.9,x,x,x,x
O=C(c1ccc(S(=O)(=O)Cc2ccccc2F)c([N+](=O)[O-])c1)N1CCCC1,-2.7,-8.7,19.6,-2.0,-0.5,-1.7,x,x,x,x
Cc1cc(N=Cc2c(O)n(-c3ccc(C)c(C)c3)c(=O)c3ccccc23)no1,x,x,x,12.1,-9.7,0.5,x,x,x,x
CCN1/C(=C\c2ccc3cc(C)ccc3[n+]2CC)Sc2cc(C)c(C)cc21,64.1,20.4,35.9,67.3*,-28.4,59.3*,74.1*,6.3*,7.6,53.3*
CCCCNC(=O)C[C@@H]1C(=O)N(Cc2ccc(OC)cc2)/C2=C/CCCCC[C@@]21C(=O)OCC,x,x,x,-7.4,21.1,x,x,x,x,x
O=C(COc1ccc2ccccc2c1)Nc1ccncc1,9.2,-19.5,3.3,47.4*,-25.0,66.2*,72.8*,-0.5,-24.1,8.0
COc1cccc(COc2cc3ccccc3nc2C)c1,27.8,3.2,-2.6,58.6*,-8.5,92.3*,102.6*,0.3,-62.5,41.1*
CCOc1ccc(C(C)=O)cc1CSC(=N)N,-3.6,-7.3,0.1,9.6,24.5,6.1,x,x,x,x
CCc1nc(C)cn1S(=O)(=O)c1cc(C)c(OC)c(C)c1C,-5.0,-2.9,14.3,48.9*,23.7,26.1*,82.4*,0.5,7.4,39.8*
SMILES,NR5A2 inv ag,SRC1 inh,SRC3 inh,NR2F2 inh,SRC2 inh,GalR3 antagonist,GalR3 antag conf,CNG parental,Gal4-VP16 ctr,NR2F2 inh conf
Cc1ccc(OCCN2CCN(c3ncnc4sc(C)c(C)c34)CC2)cc1,54.5,14.0,33.4,73.4*,30.9,100.8*,104.2*,0.5,-1.8,61.1*
COc1ccc(C(=O)N2CCN(c3ccc([N+](=O)[O-])c(NCCc4ccc(OC)c(OC)c4)c3)CC2)cc1,35.3,22.8,32.0,39.1*,17.9,24.2*,92.4*,0.3,12.1,88.8*
COc1ccc(C(=O)NCC(=O)OCc2ccc(F)cc2Cl)cc1OC,-5.9,4.4,4.1,13.4,1.0,-3.2,x,x,x,x
CN(C)c1nc(-c2ccccn2)nnc1-c1ccccc1,32.3,-10.5,11.1,-28.8,18.1,3.4,x,x,x,x
O=C(Nc1ccc(Cl)c(Cl)c1)C1CCN(c2nnc(-n3cccc3)s2)CC1,x,x,x,-1.3,1.9,x,x,x,x,x
Cc1cc(C)cc(OCC(O)CN2CCC(CN3C(=O)c4cccc5cccc(c45)C3=O)CC2)c1 (stereo not drawn),6.3,-9.0,10.9,72.9*,31.4,28.5*,20.5*,8.2*,7.1,39.9*
Clc1ccc(OCCN2CCN(c3ncnc4sccc34)CC2)cc1,53.6,24.8,36.3,70.2*,19.9,93.0*,107.0*,-0.2,0.8,63.5*
CC1CCN(C(=O)c2[nH]cnc2C(=O)NCc2ccc(CNC(=O)OC(C)(C)C)cc2)CC1,-12.9,-5.6,5.0,8.8,18.1,-5.7,x,x,x,x
Cc1ccc(NC(=O)[C@@H]2CCCN2S(=O)(=O)c2cccc3cccnc23)c(C)c1,x,x,x,-1.3,x,x,x,x,x,x
COc1ccc(-c2nc(-c3ccccn3)ncc2S(C)(=O)=O)cc1,-7.0,-1.4,-10.9,-4.9,8.6,-2.9,x,x,x,x
CCOC(=O)c1cnc(-n2nc(C)cc2C)nc1NC1CCCCC1,19.0,11.6,5.1,76.6*,23.0,33.9*,73.4*,6.8*,-2.1,72.1*
COc1ccc(NC(=O)O/N=C/c2c(C)nn(C(C)(C)C)c2C)cc1,-26.1,-22.9,-2.1,17.6,-76.3,0.8,x,x,x,x
